Results reported in PubChem BioAssay AID1259351 (ICCB-Longwood Screening Facility, Harvard Medical School, 2017).
The list shows a part of the results. A number with no mark means an inactive call. Calls of active or inactive are those of the source.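 Rule for the calls: active = inhibition score at or above a set limit, where the score is 100 minus the three-replicate mean percent of control signal; inactive = the rest.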

Biological target: Guanine nucleotide-binding protein G(i) subunit alpha-3 (Homo sapiens) (UniProt P08754)
Assay: inhibitors of GIV binding to Galpha-i3, confirmation, orthogonal assay for GIV-Galpha-i inhibitor project, biochemical, AlphaScreen, His-GIV, GST-Galphai3 (AID 1259351)
Details: purified proteins, 90 min, at 100 µM, active compounds read low

SMILES | AlphaScreen counts
COc1ccc(Nc2cc(C(=O)NCCCN(C)c3ccccc3)c3ccccc3n2)c(OC)c1 | 33800
Cc1ccc(N2C(=O)/C(=C/c3ccc(OCC(=O)O)c(Br)c3)C(=O)NC2=S)cc1 | 6910 (active)
O=C(O)c1cc(NS(=O)(=O)c2ccc3c(c2)CCCC3)cnc1N1CCOCC1 | 28400
Cc1ccc(C(=O)N2CCc3cc(CNC(=O)c4ccc(Br)cc4)ccc32)cc1 | 29400
COc1ccccc1N1C(=O)/C(=C/c2ccc(Cl)cc2)C=C1c1ccccc1 | 45900
CC(=O)Oc1cccc2c1C(=O)C=CC2=O | 35600
CCOc1cc(/C=C2/C(=O)N(c3nn[nH]n3)N=C2C)cc(Cl)c1OCC | 1950 (active)
COc1ccc(N=Nc2c(-c3ccc(OC)cc3)[nH]oc2=O)cc1 | 54000
COC1=C(N2CCOCC2)C(=O)c2ccccc2C1=O | 29700 (active)
COC(=O)Cn1nc2c(-c3nc(-c4ccc(Cl)cc4)no3)cccn2c1=O | 27400
O=C(O)c1c2ccccc2[nH]c2c1oc1cc(=O)ccc12 | 19100 (active)
O=C(O)CCC(C(=O)O)N1C(=O)/C(=C\c2ccco2)SC1=S (centres undefined) | 2280 (active)
O=C(NN=c1c(=O)c2ccccc2c1=O)c1ccncc1 | 28200
CCC(=O)N1CCc2cc(N3CC(C(=O)N4CCN(C(C)C)CC4)CC3=O)ccc21 (centres undefined) | 27700
Cc1ccc(NC(=O)c2nc[nH]c2C(=O)N2CCCCC2)c(C(=O)c2ccccc2)c1 | 27800
CC1=NOC(=O)C1C(c1cccc(Br)c1)c1c(C)[nH]n(-c2ccccc2)c1=O (centres undefined) | 2770 (active)
Cc1nn(-c2ccccc2)c2sc(-c3noc(-c4ccccc4F)n3)cc12 | 31800
Cn1cccc1/C=C1\C(=O)NC(=S)N(c2ccccc2)C1=O | 799 (active)
CCOC(=O)C1=C(C)N(c2ccc(OC)cc2)C(=O)/C1=C\c1ccco1 | 21400 (active)
CCOC(=O)c1nc2cc(C)c(C)cc2nc1NC1CCCCC1 | 38900
N#CC(C#N)=C(C#N)/C=C/n1c2ccccc2c2ccccc21 | 4560 (active)
COc1ccccc1CNc1ncc2nc(-c3ccccc3)oc2n1 | 40200
N#CSc1cc(SC#N)c(N)nc1N | 24300 (active)
CC(=O)Nc1ccc(Nc2c3c4c(cccc4[nH]c2=O)C(=O)c2ccccc2-3)cc1 | 27100
